Assay results from PubChem BioAssay (Tox21).
Inconclusive results are not listed. Activity calls are given as the source filed them. Unless noted, the call rests on the fitted dose curve; in most records, active means well fitted curve in the direction sought with a large enough effect in the repeat runs; inconclusive means weak or mixed curves; inactive means no such curve, though single readings can be large; an effect the other way counts as inactive or inconclusive.

What was measured:
[1] = qHTS assay for small molecule agonists of the p53 signaling pathway (AID 651631; calls by dose curve; further: nearly all actives have a fitted effect of over 15% in size)
Method in brief: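 HCT-116 cells carrying a stable p53 response element–beta-lactamase reporter were plated, rested 5 h at 37 °C, then exposed to compound in DMSO for 16 h at 37 °C; reporter activity was read as FRET substrate fluorescence after 2 h at room temperature.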

[2] = qHTS assay for small molecules that induce genotoxicity in human embryonic kidney cells expressing luciferase-tagged ATAD5 (AID 651632); further: nearly all actives have a fitted effect of over 15% in size
Method in brief: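 DMSO vehicle served as the control. HEK293T reporter cells, 16 hr at 37C, then 30 min Amplite at room temperature; ATAD5 induction is measured as luciferase activity.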

[3] = qHTS assay for small molecule agonists of the p53 signaling pathway - cell viability (AID 651633; calls by dose curve; further: series mostly up to about 83 µM; nearly all actives have a fitted effect of over 30% in size)
Method in brief: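 p53RE-bla cells, seeded at 4,000 per well and rested 5 h at 37 C/5% CO2, received compounds in DMSO for 16 h at 37 C. CellTiter-Glo was then added, and luminescence was read after 30 min at room temperature to gauge cytotoxicity.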

[4] = qHTS assay for small molecules that induce genotoxicity in human embryonic kidney cells expressing luciferase-tagged ATAD5 - cell viability (AID 651634; calls by dose curve; further: nearly all actives have a fitted effect of over 25% in size)
Method in brief: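 Here HEK293T cells with the ATAD5 luciferase reporter are incubated with test compounds for 15.5 hr, and cytotoxicity is then gauged by measuring protease activity in live cells using fluorescence.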

[5] = qHTS assay for small molecule disruptors of the mitochondrial membrane potential - cell viability (AID 720634; calls by dose curve;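 further: human HepG2 liver cancer cells; series mostly up to about 83 µM; nearly all actives have a fitted effect of over 20% in size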)
Method in brief: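 Viability of HepG2 cells is scored from ATP content by luminescence; cells are exposed to compound for 1 hr at 37 C and 5% CO2, then dosed with m-MPI dye before the CellTiter-Glo reagent.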

[6] = qHTS assay for small molecule disruptors of the mitochondrial membrane potential (AID 720635)
Method in brief: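 HepG2 cells (2,000/well) attached overnight at 37C, then took compound for 1 hr at 37C, 5% CO2. Mito-MPS dye was added for 30 min; fluorescence was read at 490/535 nm (monomers) and 540/590 nm (aggregates).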

[7] = qHTS assay to test for compound auto fluorescence at 590 nm (red) in HepG2 cells (AID 720674)
Method in brief: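 Compound auto-fluorescence is scored relative to Rose Bengal sodium, measured at 540/590 nm in live HepG2 cultures after 1 hr compound contact (37 C, 5% CO2).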

[8] = qHTS assay to test for compound auto fluorescence at 535 nm (green) in HepG2 cells (AID 720675)
[9] = qHTS assay to test for compound auto fluorescence at 460 nm (blue) in HEK293 cells (AID 720678)
Method in brief: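 HEK293 cells (2,000 per well, medium with 10% dialyzed FBS) attached for 4-5 hr at 37C, then received compound and stood overnight at 37C, 5% CO2. Blue fluorescence was read at Ex/Em 405/460 nm and expressed relative to triamterene.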

[10] = qHTS assay to test for compound auto fluorescence at 590 nm (red) in HEK293 cells (AID 720679)
Method in brief: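 HEK293 cells (2,000/well, medium with 10% dialyzed FBS) attached for 4-5 hr at 37C, received 23 nL compound and were incubated overnight at 37C, 5% CO2. Red fluorescence was then read at 540/590nm Ex/Em, referenced to Rose Bengal sodium.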

[11] = qHTS assay to test for compound auto fluorescence at 535 nm (green) in HEK293 cells (AID 720680)
[12] = qHTS assay to test for compound auto fluorescence at 460 nm (blue) in HEK293 cell free culture (AID 720681)
Method in brief: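 Test compounds were pinned into cell-free culture medium (DMEM with 10% FBS) and fluorescence was read directly at Ex/Em 405/460 nm. Signals were expressed as fluorescence equivalents of triamterene, with DMSO vehicle as control.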

[13] = qHTS assay to test for compound auto fluorescence at 535 nm (green) in HEK293 cell free culture (AID 720682)
Method in brief: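 Read-out: 485/535 nm fluorescence intensity, calibrated against fluorescein. Medium only (DMEM + 10% FBS, no cells); test compound or DMSO vehicle added by pintool before plate reading.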

[14] = qHTS assay to test for compound auto fluorescence at 590 nm (red) in HEK293 cell free culture (AID 720683)
Method in brief: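 Tox21 10K library compounds were pinned into cell-free DMEM with 10% FBS and fluorescence was read at excitation 540 nm. Activity is expressed as Rose Bengal sodium equivalency.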

[15] = qHTS assay to test for compound auto fluorescence at 590 nm (red) in HepG2 cell free culture (AID 720684)
Method in brief: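 Ex 540 / Em 590 nm read of compound in cell-free MEM (10% FBS). Rose Bengal sodium reference.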

[16] = qHTS assay to test for compound auto fluorescence at 460 nm (blue) in HepG2 cell free culture (AID 720685)
Method in brief: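 Cell-free plates of MEM plus 10% FBS received 23 nL compound or DMSO vehicle; blue-channel (405/460 nm) intensity scored against triamterene as reference fluorophore.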

[17] = qHTS assay to test for compound auto fluorescence at 535 nm (green) in HepG2 cell free culture (AID 720686)
[18] = qHTS assay to test for compound auto fluorescence at 460 nm (blue) in HepG2 cells (AID 720687)
Method in brief: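 Cells (2,000/well in MEM with 10% FBS) attached overnight at 37 C, then were exposed to compound or DMSO for 1 hr at 37 C, 5% CO2. Fluorescence read at Ex/Em 405/460 nm, expressed as triamterene-equivalent signal.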

[19] = target: Glucocorticoid receptor (Homo sapiens) (UniProt P04150); test: qHTS assay to identify small molecule agonists of the glucocorticoid receptor (GR) signaling pathway (AID 720691; active means well fitted activation curve with a large enough effect in the signal ratio in the repeat runs, not every such curve was filed as active; the % refers to the signal ratio)
Sequence of Glucocorticoid receptor (Homo sapiens) (P04150 whole entry, looked up): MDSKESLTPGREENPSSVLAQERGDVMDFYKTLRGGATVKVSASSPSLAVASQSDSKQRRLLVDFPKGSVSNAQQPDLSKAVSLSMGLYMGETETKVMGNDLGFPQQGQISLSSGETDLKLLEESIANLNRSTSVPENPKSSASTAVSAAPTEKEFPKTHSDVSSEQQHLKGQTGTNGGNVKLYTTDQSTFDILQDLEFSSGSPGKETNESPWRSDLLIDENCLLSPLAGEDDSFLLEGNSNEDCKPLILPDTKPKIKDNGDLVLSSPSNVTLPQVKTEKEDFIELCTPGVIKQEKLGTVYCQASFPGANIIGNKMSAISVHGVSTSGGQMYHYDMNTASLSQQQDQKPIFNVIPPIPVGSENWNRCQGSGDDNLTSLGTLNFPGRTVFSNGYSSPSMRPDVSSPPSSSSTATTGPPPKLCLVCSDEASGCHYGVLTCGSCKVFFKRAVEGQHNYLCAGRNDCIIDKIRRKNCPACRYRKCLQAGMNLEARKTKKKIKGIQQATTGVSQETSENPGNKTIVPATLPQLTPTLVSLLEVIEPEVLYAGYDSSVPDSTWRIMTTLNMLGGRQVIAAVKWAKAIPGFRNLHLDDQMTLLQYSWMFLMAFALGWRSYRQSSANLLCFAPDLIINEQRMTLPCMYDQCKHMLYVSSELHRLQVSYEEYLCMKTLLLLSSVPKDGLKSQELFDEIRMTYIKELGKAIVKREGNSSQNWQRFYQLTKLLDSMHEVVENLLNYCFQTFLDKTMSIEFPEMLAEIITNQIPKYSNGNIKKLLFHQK
Method in brief: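 Compounds in DMSO, alongside positive controls, were added to GR-bla HeLa reporter cells and incubated 18 h at 37 C; GRE-driven beta-lactamase was detected by fluorescence after 2 h with FRET substrate at room temperature.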

[20] = target: Glucocorticoid receptor (Homo sapiens) (UniProt P04150); test: qHTS assay to identify small molecule antagonists of the glucocorticoid receptor (GR) signaling pathway (AID 720692; active means well fitted inhibition curve with a large enough effect in the signal ratio in the repeat runs, not every such curve was filed as active; the % refers to the signal ratio)
Method in brief: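 In a 1536-well cell format, compounds were added 4 h after seeding GR-bla HeLa cells, together with dexamethasone at 5 nM final; reporter activity was measured by FRET-substrate fluorescence following 18 h at 37 C.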

Measured: Potency

CC(=O)O[C@@H]1CC2CCC1(C)C2(C)C (stereo partly drawn)
inactive: [1] | [2] | [3] | [4] | [5] | [6] | [7] | [8] | [9] | [10] | [11] | [12] | [13] | [14] | [15] | [16] | [17] | [18] | [19] | [20]

CC(C)COC(=O)c1ccccc1
inactive: [1] | [2] | [3] | [4] | [5] | [6] | [7] | [8] | [9] | [10] | [11] | [12] | [13] | [14] | [15] | [16] | [17] | [18] | [19] | [20]

CC(=O)O[C@H]1C[C@@H]2CC[C@@]1(C)C2(C)C
inactive: [1] | [2] | [3] | [4] | [5] | [6] | [7] | [8] | [9] | [10] | [11] | [12] | [13] | [14] | [15] | [16] | [17] | [18] | [19] | [20]

CC(C)c1ccc(C=O)cc1
inactive: [1] | [2] | [3] | [4] | [5] | [6] | [7] | [8] | [9] | [10] | [11] | [12] | [13] | [14] | [15] | [16] | [17] | [18] | [19] | [20]

CC1=C(C(=O)O)N2C(=O)[C@@H](NC(=O)[C@H](N)c3ccccc3)[C@H]2SC1
inactive: [1] | [2] | [3] | [4] | [5] | [7] | [8] | [9] | [10] | [11] | [12] | [13] | [15] | [16] | [17] | [18] | [19] | [20]

CCCCOCCOC(=O)COc1ccc(Cl)cc1Cl
inactive: [1] | [2] | [3] | [4] | [5] | [7] | [8] | [9] | [10] | [11] | [12] | [13] | [14] | [15] | [16] | [17] | [18] | [19] | [20]

CCCCCCCCCOC(=O)CCCCC(=O)OCCCCCCC
inactive: [1] | [2] | [3] | [4] | [5] | [7] | [8] | [9] | [10] | [11] | [12] | [14] | [15] | [16] | [17] | [18] | [20]

CC/C(C)=N\O[Si](C)(O/N=C(\C)CC)O/N=C(\C)CC
inactive: [1] | [2] | [3] | [4] | [6] | [7] | [8] | [9] | [10] | [11] | [12] | [13] | [14] | [15] | [16] | [17] | [18]

Cc1ccccc1C(N)=O
inactive: [1] | [2] | [3] | [4] | [5] | [6] | [7] | [8] | [9] | [10] | [11] | [12] | [13] | [15] | [16] | [17] | [18] | [19] | [20]

C=CC(=O)OCC1CCCO1 (stereo not drawn)
inactive: [1] | [2] | [3] | [4] | [5] | [7] | [8] | [9] | [10] | [11] | [12] | [13] | [14] | [15] | [16] | [17] | [18]

CCCCCCCCCCOC(C)=O
inactive: [1] | [2] | [3] | [4] | [5] | [6] | [7] | [8] | [9] | [10] | [11] | [12] | [14] | [15] | [16] | [17] | [18] | [19] | [20]

c1ccc2cnccc2c1
inactive: [1] | [2] | [3] | [4] | [6] | [7] | [8] | [9] | [10] | [11] | [12] | [13] | [14] | [15] | [16] | [17] | [18] | [19] | [20]

C=CC(=O)CCCCC
inactive: [1] | [2] | [3] | [4] | [5] | [7] | [8] | [9] | [10] | [11] | [12] | [14] | [15] | [16] | [17] | [18]

O=C(O)c1cc2ccccc2nc1C(=O)O
inactive: [1] | [2] | [3] | [4] | [5] | [7] | [8] | [9] | [10] | [11] | [12] | [13] | [14] | [15] | [16] | [17] | [18] | [19] | [20]

CCCCCCCCCCCCCCC(=O)NC(CO)CCCCCCCCCCCCCC (stereo not drawn)
inactive: [1] | [2] | [3] | [4] | [5] | [7] | [8] | [9] | [10] | [11] | [12] | [13] | [15] | [16] | [17] | [18] | [19] | [20]
